# Screen size: about 4,100 compounds; about 1,600 (39%) were called active. Another 25% or so got no clear call; they are omitted. The list shows a part of the results. Values without a mark were called inactive. Calls come from the whole dose curve; as a rule, active = well fitted inhibition curve with a large enough effect; inconclusive = small, poorly fitted or top-dose-only effect; inactive = no such curve, though single readings can be large or run the other way.
# Assay: qHTS Validation assay for Inhibitors of Plasmodium falciparum Dd2 growth in vitro; note: nearly all actives have a fitted effect of over 70% in size
# Details: P. falciparum Dd2 in RBCs, SYBR Green growth, 72 h; series mostly up to 28.7 µM; activity change, negative = inhibition: at the top concentration
# Procedure, shortened: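 P. falciparum Dd2-infected red blood cells (2.5% hematocrit, 0.3% parasitemia) grown 72 h at 37 °C under 5% O2 with compounds in a titration, 29 uM to 0.5 nM final. Growth read as SYBR Green-1 fluorescence after ~16 h lysis; artesunate 300 nM as positive control.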
# % is set by controls: 0 for no effect and ±100 for the full control effect; potency is the fitted concentration of half-maximal effect.
SMILES,"activity change, negative = inhibition",Potency
CC(C)c1nc2c(c(-c3ccc(O)cc3)n1)CCN(CC1CCCCC1)CC2,–,4.73 µM (active)
CCN1CCN(Cc2ccc(NC(=O)c3cc(NC(=O)c4nccnc4N)cc(OC)c3)cc2C(F)(F)F)CC1,–,4.73 µM (active)
COc1ccc(CN2CCC3(CC(c4ccc(OC)cc4)=NO3)C2)cc1 (configuration not stated),8.93%,–
OC(CNC1CCCCCC1)COc1cccc2ccccc12 (configuration not stated),–,1.88 µM (active)
O=C(NC1CC1)C1COC2(CCN(C(=O)c3ccc(F)cc3)CC2)N1C(=O)c1cccc(F)c1 (configuration not stated),-4.58%,–
COc1cc(OC)c(NC(=O)n2ncc3cc(Cl)ccc32)cc1Cl,35%,–
CCN1CCN(Cc2ccc(NC(=O)c3cc(NC(=O)c4cnn(-c5ccccc5)c4N)cc(OC)c3)cc2C(F)(F)F)CC1,–,2.11 µM (active)
CCOC(=O)c1ccc(NC2=CC(c3ccc(F)cc3)N(c3ccc(C(=O)OCC)cc3)C2=O)cc1 (configuration not stated),–,8.41 µM (active)
CN(C(=O)CSc1nc2ccc(NC(=O)CCc3ccccc3)cc2s1)c1ccccc1,–,13.3 µM (active)
Cc1cccc(OCCc2noc(C3CCN(C(=O)c4n[nH]c(=O)c5ccccc45)C3)n2)c1 (configuration not stated),-9.66%,–
CN(C)c1ccc(NC(=O)Oc2ccccc2)cc1,11.4%,–
O=c1cc(Nc2ccc3c(c2)OCCO3)[nH]c(=O)n1C1CCCCC1,-0.988%,–
O=C(COc1ccccc1)N[C@H]1CO[C@H]2[C@@H]1OC[C@@H]2n1nnnc1Oc1ccc2c(c1)OCO2,28.9%,–
Cc1noc(C)c1-c1cc2c(cc(C)n2CCN(C)C)c(Nc2ccn(C)n2)n1,–,13.7 µM (active)
COc1cc(OC)c(C(=O)N2CCCC2)cc1OC,30.6%,–
CC(C)NC(=O)CSc1nnc(CNC(=O)OC(C)(C)C)n1C,26.5%,–
Cc1cccc(Cn2nnc3c2C(=O)c2ccccc2C3=O)c1,-9.79%,–
COc1ccc2c(c1)C=C([C@@H]1C[C@H]3CN(c4ccccc4)C(=O)[C@]34CCCN14)CO2,–,0.944 µM (active)
ClC(Cl)(Cl)c1nc2ccccc2n2nncc12,–,2.11 µM (active)

SMILES,"activity change, negative = inhibition",Potency
COc1ccc(C(=O)NCc2nnc3c(-c4nc(C5CC5)no4)cccn23)c(C)c1,-12.6%,–
O=C(NCCc1cccnc1)c1ccc(-c2nnc3ccc(NC(=O)C4CCC4)cn23)cc1,–,6.68 µM (active)
CC(C)n1nc(OC(C)(C)C(=O)NCCc2cccnc2)c2cc(CN3CCOCC3)ccc21,-3.54%,–
O=C(CCc1nc2ccccc2[nH]1)N1C[C@@H](CO)[C@H](c2ccccn2)C1,41.4%,–
COc1ccc(C(=O)N2CCC(n3cc(-c4nc(-c5ccccc5)no4)nn3)C2)cc1 (configuration not stated),-1.74%,–
CCOC(=O)c1cccc(NC(=O)N2CC[C@@H](CC(=O)N[C@@H](CO)CC(C)C)[C@@H](CC)C2)c1,-15.6%,–
O=C(Nc1ccccc1F)N1CCCCCC1c1nc(-c2cccnc2)no1 (configuration not stated),23.3%,–
O=C(NC[C@H]1O[C@H](Cc2cc(CN3CCNCC3)on2)CC[C@@H]1O)c1ccccc1F,88%,–
COc1ccccc1N1CCN(C(=O)c2ccc3c(c2)N(Cc2cc(C)ccc2C)C(=O)c2ccccc2S3(=O)=O)CC1,–,9.44 µM (active)
COc1cccc(CN2C(=O)OC3(CCN(Cc4c[nH]c5ccccc45)CC3)C2(C)c2cccnc2)c1 (configuration not stated),–,8.41 µM (active)
Cc1cccc(N2CCN(c3cccc(C)c3)C2c2cccnc2)c1,–,5.96 µM (active)
Oc1ccc(-c2n[nH]c(=S)n2-c2ccc3c(c2)OCCO3)c(O)c1,–,2.66 µM (active)
CCCCC(=O)NC(c1ccc(C(C)C)cc1)c1ccc2cccnc2c1O (configuration not stated),–,7.5 µM (active)
O=C(Cn1cc(-c2nnnn2-c2ccc(Cl)cc2)c(=O)c2ccccc21)c1ccccc1,10%,–
CCCC1=[N+](CC)CCn2c(C)ccc21,-15.7%,–
O=c1cc(-c2ccccc2)[nH]c2ccc(F)cc12,–,5.96 µM (active)
Cc1csc2nc(COc3ccc(NC(=O)c4ccccc4F)cc3)cc(=O)n12,26.8%,–
Oc1ccc(CN2CCCCC2)nc1-c1ccccc1,–,0.531 µM (active)
COc1ccc(-c2ccc3nnc(CNC(=O)Cc4cccc(F)c4)n3n2)cc1,38.7%,–

SMILES,"activity change, negative = inhibition",Potency
COc1ccccc1CC(=O)N1CCC(n2cc(-c3nc(C)no3)nn2)CC1,1.69%,–
COCC(=O)N1CCc2nc(-c3ccccc3)nc(-c3ccc(Cl)cc3)c2C1,0%,–
O=C1[C@H]2CN(Cc3cc(F)ccc3F)C[C@H]2C(=O)N1Cc1ccc2c(c1)OCO2,10.3%,–
O=C(Cc1c[nH]c2ncc(-c3ccc(Cl)cc3)cc12)NCc1cccnc1,–,1.72 µM (active)
CCOC(=O)CCn1nc(-c2ccc(C)cc2)c2ccccc2c1=O,-3.49%,–
Cc1noc2c(NC3CCN(C)CC3)cc(-c3cccc(C(F)(F)F)c3)nc12,–,13.7 µM (active)
CCOc1ccccc1NC(=O)N1CCC([C@@H]2[C@H](OC)C(=O)N2C(C)C)CC1,20.9%,–
COc1ccc(-c2noc(-c3cccn3CC(=O)Nc3ccccc3C)n2)cc1F,–,5.31 µM (active)
O=C(NCCc1ccncc1)c1ccc(-c2nnc3ccc(NC(=O)C4CCC4)cn23)cc1,–,2.99 µM (active)
O=C(c1cn[nH]c1)N1CCC(c2nc(CCOCC3CC3)no2)C1 (configuration not stated),12.7%,–
CCCCN(CC)CCCNC(=O)c1ccc2c(c1)N(Cc1ccc(C)cc1)C(=O)c1ccccc1S2,–,1.88 µM (active)
Cc1nc2c(c(-c3ccc(Cl)cc3)n1)CCN(C(=O)c1ccc(C(F)(F)F)cc1)CC2,31.3%,–
c1csc(-c2ccnc(N[C@H]3CO[C@H]4[C@@H]3OC[C@@H]4NCC3CCCCC3)n2)c1,–,12.2 µM (active)
O=C(c1ccccc1)N1CCC(N(Cc2cccnc2)C2CCOCC2)CC1,9.55%,–
CCN(C(=O)Cn1nc2c3cc(F)ccc3n(Cc3cccc(C)c3)cc-2c1=O)c1cccc(C)c1,43.5%,–
COc1ccccc1CN(C)C1CCCc2ccccc21 (configuration not stated),-0.478% [at 43.1 µM],–
CC(NC(=O)Cc1cccc(F)c1)C(=O)N1CCN(c2ccccn2)CC1 (configuration not stated),-6.29%,–
Cc1ccc(C)c(C(=O)Nc2ccncc2)c1,7.54%,–
O=C(c1ccc([N+](=O)[O-])o1)N1CCN(c2nc3c(Cl)cccc3s2)CC1,–,4.22 µM (active)
